Compounds without any hit were thinned out: in the full panel of roughly 83,000, 20% have a hit.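 Percent growth is the endpoint: 0 to 100 indicates growth inhibition (40 means 60% inhibition), 0 means no net growth, and negative values indicate cell death.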 Unmarked numbers belong to inactive results. Active and inactive are the calls of the source. How the source made its calls: active means growth percent below 10; inactive means the rest.
Legend:
Experiment in all cases: NCI-60 one-dose screen, 48 h (100 = growth as untreated, 0 = no growth, -100 = all killed)
Settings in all cases: 10 µM unless noted
HCT-15 colon = system: HCT-15 colon
HT29 colon = system: HT29 colon
SNB-75 CNS = system: SNB-75 CNS
SNB-19 CNS = system: SNB-19 CNS
U251 CNS = system: U251 CNS
PC-3 prostate = system: PC-3 prostate
SK-MEL-5 melanoma = system: SK-MEL-5 melanoma
UACC-62 melanoma = system: UACC-62 melanoma
LOX IMVI melanoma = system: LOX IMVI melanoma
SK-MEL-28 melanoma = system: SK-MEL-28 melanoma
SK-MEL-2 melanoma = system: SK-MEL-2 melanoma
EKVX NSCLC = system: EKVX NSCLC
SN12C renal = system: SN12C renal
UO-31 renal = system: UO-31 renal
TK-10 renal = system: TK-10 renal
ACHN renal = system: ACHN renal
CAKI-1 renal = system: CAKI-1 renal
A498 renal = system: A498 renal
CCRF-CEM leukemia = system: CCRF-CEM leukemia
MOLT-4 leukemia = system: MOLT-4 leukemia

Row | Compound | growth (HCT-15 colon) | growth (HT29 colon) | growth (SNB-75 CNS) | growth (SNB-19 CNS) | growth (U251 CNS) | growth (PC-3 prostate) | growth (SK-MEL-5 melanoma) | growth (UACC-62 melanoma) | growth (LOX IMVI melanoma) | growth (SK-MEL-28 melanoma) | growth (SK-MEL-2 melanoma) | growth (EKVX NSCLC) | growth (SN12C renal) | growth (UO-31 renal) | growth (TK-10 renal) | growth (ACHN renal) | growth (CAKI-1 renal) | growth (A498 renal) | growth (CCRF-CEM leukemia) | growth (MOLT-4 leukemia)
1 | Nc1ncc(-c2ccc(NS(=O)(=O)c3ccc(Cl)c(Cl)c3)cc2)[nH]1 | 94.6% | 107% | 90.9% | 87.7% | 92.3% | 76.5% | 97.2% | 78.2% | 89.5% | 99.3% | 105% | 86.7% | 90.9% | 76.3% | 80% | 95.7% | 71.6% | 85.1% | 55.2% | 73.9%
2 | CCCn1cnc2c(c1=N)C(c1ccc(Cl)cc1)c1sc3c(CC)cccc3c1O2 (stereo not given) | 17.6% | -5.38% (active) | -1.58% (active) | 23.1% | 14.3% | 3.88% (active) | 31% | 12.8% | 29.3% | 57.8% | 22.5% | 43% | 27.8% | 32.4% | 61.1% | 35.3% | 32.2% | -8.25% (active) | 0.961% (active) | 10%
3 | COc1cc(-c2nc(-c3ccccc3)[nH]c2-c2ccnc(NCCCNS(=O)(=O)c3cccc(F)c3)n2)ccc1Cl | 25.7% | 23.1% | 77.4% | 66.3% | 44.5% | 25.2% | 34.2% | 44.1% | 35.5% | 55% | 43.5% | 54.3% | 57.7% | 35.9% | 72.3% | 32.8% | 42.9% | 70.4% | 24.6% | 19.6%
4 | CC(C)(C)c1ccc(C(=O)Nc2nc3ccc(O)cc3s2)cc1 | -5.95% (active) | 2.02% (active) | 96.2% | 63.5% | 59.1% | 50.1% | 37.5% | 45.1% | 10.4% | 47.1% | 71.4% | 47.5% | 53.5% | 25.5% | 74.9% | 39% | 15.1% | 48.7% | 41.9% | 33%
5 | NS(=O)(=O)c1ccc(Nc2nc(SCc3ccccc3)nc3ccccc23)cc1 | 39.1% | 41% | 70.5% | 78.2% | 60.1% | 54.1% | 49.8% | 70% | 52.3% | 91.6% | 92.4% | 77.7% | 65.1% | 46.9% | 81.5% | 62% | 49.1% | 48.5% | 41.8% | 43.9%
6 | O=C1[C@H]2Cc3c([nH]c4ccccc34)[C@@H](c3c(Cl)cccc3Cl)N2C(=O)CN1C1CCN(CC2CCCCC2)CC1 | 29.5% | 20.5% | 100% | 94.6% | 89.1% | 63.5% | 83.7% | 94.3% | -59.9% (active) | 99.3% | 111% | 88.2% | 87.8% | 62.6% | 142% | 84.1% | 81.9% | 87.2% | 47.2% | 54.6%
7 | C=C1CC[C@@H]2[C@](C)(CO)[C@H](O)CC[C@@]2(C)[C@@H]1C/C(O)=C1\CCOC1=O | 90.9% | 96.5% | 96.4% | 97.9% | 88.2% | 99.7% | 101% | 88.9% | 72.9% | 108% | 103% | 102% | 86.8% | 99.4% | 114% | 101% | 101% | 94.4% | 60.2% | 104%
8 | O=C(CNc1nc(-c2cccc([N+](=O)[O-])c2)cs1)Nc1cccc([N+](=O)[O-])c1 | 3.96% (active) | -34.9% (active) | 52.9% | -12.3% (active) | -14.8% (active) | -37.8% (active) | -84.5% (active) | -62.6% (active) | -74.3% (active) | -24.3% (active) | 9.35% (active) | 52.9% | -4.54% (active) | -79.3% (active) | -13.6% (active) | -20.1% (active) | -10.3% (active) | -77.4% (active) | -0.65% (active) | 6.77% (active)
9 | C#C[C@]1(O)CC[C@H]2[C@@H]3CC=C4c5sc(-c6cccc(O)c6)nc5CC[C@]4(C)[C@H]3CC[C@@]21C | -25.2% (active) | -13.7% (active) | -52.7% (active) | -19.8% (active) | -47.6% (active) | -54.7% (active) | -77.1% (active) | -61.3% (active) | -62.4% (active) | -68.8% (active) | -24.6% (active) | 7.48% (active) | -48.6% (active) | -30.4% (active) | 2.76% (active) | -58.7% (active) | -19.9% (active) | -66.9% (active) | -31.8% (active) | -11.8% (active)
10 | CC1=NC2=NC(=O)/C(=C3/N=C(C)C=C(c4ccccc4)N3N)NN2C(c2ccccc2)=C1 | 107% | 109% | 116% | 96.3% | 105% | 96.7% | 99.1% | 88.7% | 102% | 109% | 108% | 83.8% | 100% | 78.6% | 168% | 101% | 83.2% | 127% | 109% | 104%
11 | CCCCCc1ccc(S(=O)(=O)Nc2cccc(-c3csc(NC(=O)CNCCN(C)C)n3)c2)cc1 | 26.5% | 53.9% | 87.5% | 90.4% | 69.4% | 64.7% | 73.2% | 102% | 33.2% | 90.6% | 108% | 81.4% | 91.2% | 74.8% | 112% | 96.4% | 86.8% | 76.9% | 63.5% | 61.8%
12 | COc1cc(-c2nc(SCCC(C)C)nc(NNC(=O)c3ccncc3)c2C#N)cc(OC)c1OC | 78.1% | 42.9% | 27.1% | 66% | 79.7% | 78.6% | 84.4% | 38.1% | 53.4% | 85.8% | 101% | 54.7% | 60.4% | 19.3% | 52.8% | 23% | 37.8% | 41.9% | 95.8% | 68.7%
13 | COc1cc2oc(-c3cccc(N)c3)cc(=O)c2c(OC)c1OC | 101% | 109% | 97.8% | 97.8% | 103% | 98.7% | 98.8% | 93.5% | 111% | 108% | 102% | 104% | 96.6% | 80.6% | 96.9% | 103% | 83.5% | 101% | 102% | 106%
14 | CC1=NC2=NN3C(=NN2C(c2ccccc2)=C1)N=NC(c1ccc(Br)cc1)=C3c1ccc(Br)cc1 | 103% | 105% | 117% | 98.1% | 103% | 97.1% | 106% | 89.9% | 100% | 105% | 103% | 96% | 101% | 80.1% | 128% | 99.3% | 95.7% | 98.7% | 106% | 99.8%
15 | C[C@H]1c2[nH]c3ccccc3c2C[C@H]2C(=O)N(CCCCCCC(=O)NO)CC(=O)N21 | 99.3% | 86.8% | 82.1% | 84.8% | 85.2% | 77.7% | 83% | 69.6% | -8.74% (active) | 78.9% | 76.3% | 85.3% | 88.5% | 83.3% | 90.3% | 90.1% | 87.8% | 83.2% | 36.9% | 52.3%
